# From PMC7862700, “An all-to-all approach to the identification of sequence-specific readers for epigenetic DNA modifications on cytosine”
# Assays:
# Assay in all cases: DAPPL (digital affinity profiling via proximity ligation, sequencing); 10 mM Tris-HCl pH 7.5, 50 mM NaCl, 1 mM DTT, 4% glycerol, room temperature, 30 min; GST-TFs on glutathione beads, 16-mer random dsDNA library, 0.1% formaldehyde crosslink after washing; high values mean tight binding
# [1] = molecular target: T1, FLI1 (Homo sapiens, UniProt Q01543 1-452); details: protein: recombinant; tags: N-terminal GST; dsDNA, one strand shown
# T1 sequence: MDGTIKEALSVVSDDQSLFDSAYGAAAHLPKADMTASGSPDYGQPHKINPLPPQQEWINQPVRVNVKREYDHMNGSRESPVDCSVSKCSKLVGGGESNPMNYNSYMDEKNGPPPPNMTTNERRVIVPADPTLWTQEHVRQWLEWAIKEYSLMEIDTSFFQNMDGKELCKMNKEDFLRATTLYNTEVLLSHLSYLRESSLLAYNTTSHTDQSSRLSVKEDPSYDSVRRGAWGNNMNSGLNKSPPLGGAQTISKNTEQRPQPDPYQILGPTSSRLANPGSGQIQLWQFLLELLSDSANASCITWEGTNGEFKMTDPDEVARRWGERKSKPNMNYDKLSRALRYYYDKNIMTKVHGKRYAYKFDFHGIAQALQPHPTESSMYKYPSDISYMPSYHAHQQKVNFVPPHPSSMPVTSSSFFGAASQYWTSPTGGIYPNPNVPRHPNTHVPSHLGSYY
# How it was run: (§1)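 Beads coated with glutathione captured GST-fused human transcription factors that had been expressed in yeast, and the factors were then given DNA barcodes and pooled with a tag-only sample. The pools were incubated with 200 nmole of a random double-stranded 16-mer DNA library in Tris/NaCl/DTT/glycerol buffer for 30 min at room temperature, washed, crosslinked with 0.1% formaldehyde and proximity-ligated with BsaI/T4 ligase at 37 °C for 1 h. PCR amplification and Illumina NextSeq500 sequencing came last. Binding signal is each hexamer's read frequency for a factor divided by its frequency for the tag-only sample.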
# [2] = molecular target: T2, ELK1 (Homo sapiens, UniProt P19419 1-428); details: protein: recombinant; tags: N-terminal GST; dsDNA, one strand shown
# T2 sequence: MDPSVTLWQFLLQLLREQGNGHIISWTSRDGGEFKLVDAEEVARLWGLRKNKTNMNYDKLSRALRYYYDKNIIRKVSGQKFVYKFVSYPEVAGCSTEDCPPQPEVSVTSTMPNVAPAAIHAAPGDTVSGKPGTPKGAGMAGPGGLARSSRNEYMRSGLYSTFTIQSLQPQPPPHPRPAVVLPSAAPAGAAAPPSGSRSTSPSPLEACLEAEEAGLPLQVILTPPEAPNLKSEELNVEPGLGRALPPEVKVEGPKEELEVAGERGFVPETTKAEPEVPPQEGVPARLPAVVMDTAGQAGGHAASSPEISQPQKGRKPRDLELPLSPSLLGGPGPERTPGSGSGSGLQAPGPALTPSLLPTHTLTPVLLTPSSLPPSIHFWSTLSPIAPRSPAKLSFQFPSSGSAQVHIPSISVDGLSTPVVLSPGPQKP
# How it was run: as §1
# [3] = molecular target: T3, GABPA (Homo sapiens, UniProt Q06546 1-454); details: protein: recombinant; tags: N-terminal GST; dsDNA, one strand shown
# T3 sequence: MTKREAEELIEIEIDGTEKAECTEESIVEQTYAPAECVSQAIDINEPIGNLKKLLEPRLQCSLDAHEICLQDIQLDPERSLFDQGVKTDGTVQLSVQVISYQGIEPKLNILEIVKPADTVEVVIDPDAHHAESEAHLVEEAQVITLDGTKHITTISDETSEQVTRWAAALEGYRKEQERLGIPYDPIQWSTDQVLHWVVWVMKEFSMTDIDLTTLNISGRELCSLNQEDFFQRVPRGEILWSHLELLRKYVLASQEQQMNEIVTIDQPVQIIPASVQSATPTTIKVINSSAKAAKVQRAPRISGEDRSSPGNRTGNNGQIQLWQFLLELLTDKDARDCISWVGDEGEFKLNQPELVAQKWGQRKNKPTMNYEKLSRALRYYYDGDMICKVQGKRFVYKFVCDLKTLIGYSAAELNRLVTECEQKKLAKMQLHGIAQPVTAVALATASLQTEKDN
# How it was run: as §1
# [4] = molecular target: T4, ERG (Homo sapiens, UniProt P11308 1-479); details: protein: recombinant; tags: N-terminal GST; dsDNA, one strand shown
# T4 sequence: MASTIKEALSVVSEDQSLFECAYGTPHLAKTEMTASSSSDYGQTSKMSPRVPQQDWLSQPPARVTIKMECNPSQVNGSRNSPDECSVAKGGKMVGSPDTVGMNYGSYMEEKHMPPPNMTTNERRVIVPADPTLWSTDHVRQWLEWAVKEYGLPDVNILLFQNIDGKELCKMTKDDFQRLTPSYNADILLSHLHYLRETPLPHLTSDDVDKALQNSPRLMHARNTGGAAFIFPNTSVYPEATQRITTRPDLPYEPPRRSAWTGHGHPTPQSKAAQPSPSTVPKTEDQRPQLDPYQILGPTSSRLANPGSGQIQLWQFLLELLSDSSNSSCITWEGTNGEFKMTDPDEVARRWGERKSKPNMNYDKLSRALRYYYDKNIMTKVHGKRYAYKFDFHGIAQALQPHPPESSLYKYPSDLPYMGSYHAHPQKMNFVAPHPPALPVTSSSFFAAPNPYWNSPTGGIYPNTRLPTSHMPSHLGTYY
# How it was run: as §1
# [5] = molecular target: ELF1 (Homo sapiens, UniProt P32519 1-619); details: protein: recombinant; tags: N-terminal GST; dsDNA, one strand shown
# How it was run: as §1
# [6] = molecular target: T5, EHF (Homo sapiens, UniProt Q9NZC4 1-300); details: protein: recombinant; tags: N-terminal GST; dsDNA, one strand shown
# T5 sequence: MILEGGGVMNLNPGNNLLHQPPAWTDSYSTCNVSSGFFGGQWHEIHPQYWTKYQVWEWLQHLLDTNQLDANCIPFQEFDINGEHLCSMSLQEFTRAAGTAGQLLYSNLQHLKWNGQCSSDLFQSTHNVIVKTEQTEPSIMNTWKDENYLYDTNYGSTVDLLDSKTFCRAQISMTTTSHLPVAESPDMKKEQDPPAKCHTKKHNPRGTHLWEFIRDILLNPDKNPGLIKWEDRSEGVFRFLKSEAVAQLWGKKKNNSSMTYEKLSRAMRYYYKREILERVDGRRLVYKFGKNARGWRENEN
# How it was run: as §1
# [7] = molecular target: SPI1 (Homo sapiens, UniProt P17947 1-270); details: protein: recombinant; tags: N-terminal GST; dsDNA, one strand shown
# How it was run: as §1
# [8] = molecular target: SPIB (Homo sapiens, UniProt Q01892 1-262); details: protein: recombinant; tags: N-terminal GST; dsDNA, one strand shown
# How it was run: as §1
# [9] = molecular target: T6, ELK3 (Homo sapiens, UniProt P41970 1-407); details: protein: recombinant; tags: N-terminal GST; dsDNA, one strand shown
# T6 sequence: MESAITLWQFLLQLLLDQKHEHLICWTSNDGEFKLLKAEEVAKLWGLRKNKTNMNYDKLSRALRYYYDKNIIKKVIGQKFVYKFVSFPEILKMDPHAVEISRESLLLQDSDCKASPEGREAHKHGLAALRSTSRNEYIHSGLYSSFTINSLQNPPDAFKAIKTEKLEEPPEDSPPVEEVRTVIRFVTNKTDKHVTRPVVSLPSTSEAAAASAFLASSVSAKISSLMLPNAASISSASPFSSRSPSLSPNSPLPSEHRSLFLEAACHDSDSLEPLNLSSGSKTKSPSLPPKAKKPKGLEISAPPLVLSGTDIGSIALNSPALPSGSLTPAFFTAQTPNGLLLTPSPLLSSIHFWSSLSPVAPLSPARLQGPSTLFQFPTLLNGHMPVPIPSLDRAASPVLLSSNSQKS
# How it was run: as §1
# [10] = molecular target: T7, FEV (Homo sapiens, UniProt Q99581 1-238); details: protein: recombinant; tags: N-terminal GST; dsDNA, one strand shown
# T7 sequence: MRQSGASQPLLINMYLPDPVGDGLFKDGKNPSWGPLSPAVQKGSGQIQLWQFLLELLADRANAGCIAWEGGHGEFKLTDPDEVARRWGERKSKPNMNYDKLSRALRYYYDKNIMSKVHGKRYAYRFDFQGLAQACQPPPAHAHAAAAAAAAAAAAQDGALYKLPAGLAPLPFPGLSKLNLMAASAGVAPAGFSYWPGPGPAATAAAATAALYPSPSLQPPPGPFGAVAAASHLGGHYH
# How it was run: as §1
# [11] = molecular target: ETV5 (Homo sapiens, UniProt P41161 1-510); details: protein: recombinant; tags: N-terminal GST; dsDNA, one strand shown
# How it was run: as §1
# [12] = molecular target: HSF1 (Homo sapiens, UniProt Q00613 1-529); details: protein: recombinant; tags: N-terminal GST; chain copies: 3; dsDNA, one strand shown
# How it was run: as §1
# [13] = molecular target: T8, SPIC (Homo sapiens, UniProt Q8N5J4 1-248); details: protein: recombinant; tags: N-terminal GST; dsDNA, one strand shown
# T8 sequence: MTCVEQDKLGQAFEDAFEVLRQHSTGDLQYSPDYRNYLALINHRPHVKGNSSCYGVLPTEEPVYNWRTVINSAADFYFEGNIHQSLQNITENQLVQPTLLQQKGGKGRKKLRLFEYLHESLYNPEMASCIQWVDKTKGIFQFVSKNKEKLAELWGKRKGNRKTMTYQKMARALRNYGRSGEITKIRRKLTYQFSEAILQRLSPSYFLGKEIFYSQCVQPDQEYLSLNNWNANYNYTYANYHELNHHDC
# How it was run: as §1
# [14] = molecular target: ELF4 (Homo sapiens, UniProt Q99607 1-663); details: protein: recombinant; tags: N-terminal GST; dsDNA, one strand shown
# How it was run: as §1
# [15] = molecular target: T9, ELK4 (Homo sapiens, UniProt P28324-2 1-405); details: protein: recombinant; tags: N-terminal GST; dsDNA, one strand shown
# T9 sequence: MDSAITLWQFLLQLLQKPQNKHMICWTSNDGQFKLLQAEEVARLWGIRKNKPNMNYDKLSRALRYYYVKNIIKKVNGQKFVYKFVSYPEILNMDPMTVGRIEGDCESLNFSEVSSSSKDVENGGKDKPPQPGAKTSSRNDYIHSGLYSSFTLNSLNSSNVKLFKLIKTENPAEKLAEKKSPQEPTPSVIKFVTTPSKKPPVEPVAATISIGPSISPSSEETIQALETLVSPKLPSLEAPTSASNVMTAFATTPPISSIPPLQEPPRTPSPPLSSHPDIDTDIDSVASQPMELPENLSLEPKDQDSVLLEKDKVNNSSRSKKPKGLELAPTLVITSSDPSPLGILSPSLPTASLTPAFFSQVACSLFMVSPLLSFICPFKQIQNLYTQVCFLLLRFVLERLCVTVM
# How it was run: as §1
# [16] = molecular target: T10, ETV2 (Homo sapiens, UniProt O00321 1-342); details: protein: recombinant; tags: N-terminal GST; dsDNA, one strand shown
# T10 sequence: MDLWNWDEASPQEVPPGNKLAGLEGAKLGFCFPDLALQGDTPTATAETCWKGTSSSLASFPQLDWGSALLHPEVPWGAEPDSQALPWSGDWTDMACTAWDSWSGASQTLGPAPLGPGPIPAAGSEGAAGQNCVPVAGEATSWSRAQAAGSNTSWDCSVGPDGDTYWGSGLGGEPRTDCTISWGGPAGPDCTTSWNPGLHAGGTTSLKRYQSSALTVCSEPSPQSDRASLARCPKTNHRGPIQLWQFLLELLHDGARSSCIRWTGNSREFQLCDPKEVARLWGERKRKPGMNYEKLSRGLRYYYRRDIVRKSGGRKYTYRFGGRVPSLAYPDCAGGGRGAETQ
# How it was run: as §1
# [17] = molecular target: T11, ELF3 (Homo sapiens, UniProt P78545 1-371); details: protein: recombinant; tags: N-terminal GST; dsDNA, one strand shown
# T11 sequence: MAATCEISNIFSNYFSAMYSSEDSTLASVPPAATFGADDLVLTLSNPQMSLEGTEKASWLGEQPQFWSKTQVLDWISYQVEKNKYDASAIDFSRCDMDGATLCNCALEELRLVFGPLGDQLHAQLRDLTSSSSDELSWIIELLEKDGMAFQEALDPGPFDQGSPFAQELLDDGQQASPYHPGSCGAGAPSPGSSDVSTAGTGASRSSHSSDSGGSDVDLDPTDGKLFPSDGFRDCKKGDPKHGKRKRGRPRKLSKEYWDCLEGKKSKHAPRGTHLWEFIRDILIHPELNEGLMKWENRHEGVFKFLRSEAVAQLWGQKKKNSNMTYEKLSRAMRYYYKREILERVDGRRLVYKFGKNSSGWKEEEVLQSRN
# How it was run: as §1
# [18] = molecular target: CRX (Homo sapiens, UniProt O43186 1-299); details: protein: recombinant; tags: N-terminal GST; dsDNA, one strand shown
# How it was run: as §1
# [19] = molecular target: ETV1 (Homo sapiens, UniProt P50549 1-477); details: protein: recombinant; tags: N-terminal GST; dsDNA, one strand shown
# How it was run: as §1
# ELF1, sequence (P32519 whole entry): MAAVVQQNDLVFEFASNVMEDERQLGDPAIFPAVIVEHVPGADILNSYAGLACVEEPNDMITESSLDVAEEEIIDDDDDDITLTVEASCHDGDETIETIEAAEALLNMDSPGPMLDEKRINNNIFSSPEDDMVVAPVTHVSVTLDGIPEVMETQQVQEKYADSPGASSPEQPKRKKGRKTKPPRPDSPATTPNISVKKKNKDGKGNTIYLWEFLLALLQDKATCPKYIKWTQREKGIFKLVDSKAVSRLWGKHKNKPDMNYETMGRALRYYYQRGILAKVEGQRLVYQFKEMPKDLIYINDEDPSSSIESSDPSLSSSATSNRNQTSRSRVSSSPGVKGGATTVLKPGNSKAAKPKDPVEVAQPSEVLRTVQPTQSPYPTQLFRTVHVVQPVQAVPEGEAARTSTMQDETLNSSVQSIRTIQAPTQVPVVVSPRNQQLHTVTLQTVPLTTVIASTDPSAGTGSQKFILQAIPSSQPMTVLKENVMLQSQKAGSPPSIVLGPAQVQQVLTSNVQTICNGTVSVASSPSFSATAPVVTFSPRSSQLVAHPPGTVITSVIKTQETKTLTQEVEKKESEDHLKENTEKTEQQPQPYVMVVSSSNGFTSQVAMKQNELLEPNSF
# ETV1, sequence (P50549 whole entry): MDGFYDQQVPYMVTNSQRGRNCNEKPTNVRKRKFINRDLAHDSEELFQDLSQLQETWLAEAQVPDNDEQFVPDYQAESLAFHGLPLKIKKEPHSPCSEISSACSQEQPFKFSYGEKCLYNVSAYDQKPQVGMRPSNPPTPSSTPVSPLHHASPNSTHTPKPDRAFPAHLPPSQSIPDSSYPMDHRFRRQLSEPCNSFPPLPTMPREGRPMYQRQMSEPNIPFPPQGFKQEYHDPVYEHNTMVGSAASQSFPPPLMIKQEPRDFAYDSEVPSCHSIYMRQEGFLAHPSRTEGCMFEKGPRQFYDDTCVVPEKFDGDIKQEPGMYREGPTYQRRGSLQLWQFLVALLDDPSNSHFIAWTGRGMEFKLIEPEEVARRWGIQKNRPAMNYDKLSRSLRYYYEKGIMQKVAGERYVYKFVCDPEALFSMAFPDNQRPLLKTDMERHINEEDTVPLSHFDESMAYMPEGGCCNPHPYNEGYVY
# ELF4, sequence (Q99607 whole entry): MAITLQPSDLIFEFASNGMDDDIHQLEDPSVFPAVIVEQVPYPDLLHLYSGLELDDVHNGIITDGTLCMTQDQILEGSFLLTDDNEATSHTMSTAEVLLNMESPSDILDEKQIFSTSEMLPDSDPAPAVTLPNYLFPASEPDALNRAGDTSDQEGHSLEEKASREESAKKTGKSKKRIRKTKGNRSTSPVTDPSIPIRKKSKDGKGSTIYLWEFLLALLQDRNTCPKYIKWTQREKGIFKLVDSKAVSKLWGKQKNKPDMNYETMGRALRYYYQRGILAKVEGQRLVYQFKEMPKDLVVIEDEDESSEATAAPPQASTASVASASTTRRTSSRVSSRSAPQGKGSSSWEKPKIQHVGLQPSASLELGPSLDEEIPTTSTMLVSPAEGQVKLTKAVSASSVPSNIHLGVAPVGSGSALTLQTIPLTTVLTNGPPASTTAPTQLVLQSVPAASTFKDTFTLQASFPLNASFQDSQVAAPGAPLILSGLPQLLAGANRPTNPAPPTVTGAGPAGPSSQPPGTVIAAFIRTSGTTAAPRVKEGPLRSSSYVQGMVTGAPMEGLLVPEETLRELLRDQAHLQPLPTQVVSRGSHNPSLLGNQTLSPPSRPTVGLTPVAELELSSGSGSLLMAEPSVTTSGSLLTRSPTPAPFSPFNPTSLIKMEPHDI
# SPIB, sequence (Q01892 whole entry): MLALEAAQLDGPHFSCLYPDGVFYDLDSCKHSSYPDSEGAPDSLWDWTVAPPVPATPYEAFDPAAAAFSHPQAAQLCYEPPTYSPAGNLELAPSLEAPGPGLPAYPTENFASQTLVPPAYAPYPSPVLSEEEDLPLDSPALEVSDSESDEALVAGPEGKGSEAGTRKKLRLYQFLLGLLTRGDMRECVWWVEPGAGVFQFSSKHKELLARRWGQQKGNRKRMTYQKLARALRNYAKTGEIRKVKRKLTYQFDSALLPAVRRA
# HSF1, sequence (Q00613 whole entry): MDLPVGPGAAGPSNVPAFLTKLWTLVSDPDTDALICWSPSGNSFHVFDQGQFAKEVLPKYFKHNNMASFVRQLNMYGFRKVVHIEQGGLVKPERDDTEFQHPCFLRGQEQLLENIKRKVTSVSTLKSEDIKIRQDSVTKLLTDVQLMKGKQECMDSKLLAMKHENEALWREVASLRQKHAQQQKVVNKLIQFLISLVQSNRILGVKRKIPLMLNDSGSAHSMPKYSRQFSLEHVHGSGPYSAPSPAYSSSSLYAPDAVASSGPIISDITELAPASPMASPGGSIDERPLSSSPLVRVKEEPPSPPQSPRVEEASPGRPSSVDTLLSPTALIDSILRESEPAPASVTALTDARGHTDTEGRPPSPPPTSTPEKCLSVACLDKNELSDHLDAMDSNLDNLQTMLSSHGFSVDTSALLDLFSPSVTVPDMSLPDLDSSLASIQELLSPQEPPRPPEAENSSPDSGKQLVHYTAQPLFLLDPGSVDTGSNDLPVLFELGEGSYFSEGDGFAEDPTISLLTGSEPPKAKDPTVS
# CRX, sequence (O43186 whole entry): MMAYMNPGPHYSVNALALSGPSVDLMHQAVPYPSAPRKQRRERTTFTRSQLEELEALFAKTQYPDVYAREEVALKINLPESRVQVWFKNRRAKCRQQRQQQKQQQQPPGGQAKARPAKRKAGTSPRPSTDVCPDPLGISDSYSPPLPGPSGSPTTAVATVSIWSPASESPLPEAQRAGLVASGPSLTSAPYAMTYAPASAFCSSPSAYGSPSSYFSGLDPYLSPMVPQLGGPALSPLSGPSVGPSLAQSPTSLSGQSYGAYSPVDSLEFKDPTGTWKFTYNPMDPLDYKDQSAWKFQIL
# ETV5, sequence (P41161 whole entry): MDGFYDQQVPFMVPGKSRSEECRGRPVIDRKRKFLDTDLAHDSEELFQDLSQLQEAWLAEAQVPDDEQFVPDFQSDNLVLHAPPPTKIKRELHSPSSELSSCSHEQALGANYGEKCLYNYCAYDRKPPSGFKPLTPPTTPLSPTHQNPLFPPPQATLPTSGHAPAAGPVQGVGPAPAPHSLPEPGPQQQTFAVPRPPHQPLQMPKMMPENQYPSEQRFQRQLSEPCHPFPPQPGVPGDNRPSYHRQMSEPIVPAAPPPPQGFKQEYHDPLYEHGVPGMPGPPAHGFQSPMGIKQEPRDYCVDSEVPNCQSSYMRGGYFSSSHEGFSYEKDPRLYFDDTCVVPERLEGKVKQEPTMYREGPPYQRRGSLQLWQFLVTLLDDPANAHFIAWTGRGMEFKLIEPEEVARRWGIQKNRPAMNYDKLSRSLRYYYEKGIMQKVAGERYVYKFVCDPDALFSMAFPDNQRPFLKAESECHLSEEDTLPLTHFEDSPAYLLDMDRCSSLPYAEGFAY
sequence,measurement,setting,value
ATCTAA,binding signal,[1],"1.21 fold enrichment (6-mer frequency, TF over GST control)"
same,binding signal,[2],"1.24 fold enrichment (6-mer frequency, TF over GST control)"
same,binding signal,[3],"1.23 fold enrichment (6-mer frequency, TF over GST control)"
same,binding signal,[4],"1.17 fold enrichment (6-mer frequency, TF over GST control)"
same,binding signal,[5],"1.23 fold enrichment (6-mer frequency, TF over GST control)"
same,binding signal,[6],"1.23 fold enrichment (6-mer frequency, TF over GST control)"
same,binding signal,[7],"1.13 fold enrichment (6-mer frequency, TF over GST control)"
same,binding signal,[8],"1.21 fold enrichment (6-mer frequency, TF over GST control)"
same,binding signal,[9],"1.16 fold enrichment (6-mer frequency, TF over GST control)"
same,binding signal,[10],"1.14 fold enrichment (6-mer frequency, TF over GST control)"
same,binding signal,[11],"1.15 fold enrichment (6-mer frequency, TF over GST control)"
same,binding signal,[12],"1.49 fold enrichment (6-mer frequency, TF over GST control)"
same,binding signal,[13],"1.13 fold enrichment (6-mer frequency, TF over GST control)"
same,binding signal,[14],"1.23 fold enrichment (6-mer frequency, TF over GST control)"
same,binding signal,[15],"1.24 fold enrichment (6-mer frequency, TF over GST control)"
same,binding signal,[16],"1.22 fold enrichment (6-mer frequency, TF over GST control)"
same,binding signal,[17],"1.12 fold enrichment (6-mer frequency, TF over GST control)"
same,binding signal,[18],"1.83 fold enrichment (6-mer frequency, TF over GST control)"
same,binding signal,[19],"1.16 fold enrichment (6-mer frequency, TF over GST control)"
